# Tests used:
# Experiment in all cases: DAPPL (digital affinity profiling via proximity ligation, sequencing); 10 mM Tris-HCl pH 7.5, 50 mM NaCl, 1 mM DTT, 4% glycerol, room temperature, 30 min; GST-TFs on glutathione beads, 16-mer random dsDNA library, 0.1% formaldehyde crosslink after washing; high values mean tight binding
# Details in all cases: protein: recombinant; tags: N-terminal GST; dsDNA, one strand shown
# [1] = target: T1, FLI1 (Homo sapiens, UniProt Q01543 1-452)
# T1 sequence: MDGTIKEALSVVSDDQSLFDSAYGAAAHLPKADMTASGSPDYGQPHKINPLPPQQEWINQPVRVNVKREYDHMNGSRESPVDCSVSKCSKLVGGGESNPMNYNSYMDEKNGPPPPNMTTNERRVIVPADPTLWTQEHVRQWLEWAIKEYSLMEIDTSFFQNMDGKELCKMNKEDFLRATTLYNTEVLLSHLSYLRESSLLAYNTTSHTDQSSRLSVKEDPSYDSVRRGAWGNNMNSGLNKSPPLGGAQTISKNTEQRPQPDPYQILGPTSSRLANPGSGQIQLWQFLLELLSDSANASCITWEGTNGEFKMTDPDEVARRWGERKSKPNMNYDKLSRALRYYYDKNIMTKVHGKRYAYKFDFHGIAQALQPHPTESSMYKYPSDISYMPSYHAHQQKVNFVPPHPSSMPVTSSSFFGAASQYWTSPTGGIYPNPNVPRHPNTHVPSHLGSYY
# How it was run: (§1)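 Human transcription factors were made in yeast as GST fusions, captured on glutathione beads and barcoded with DNA. With a tag-only sample included, the pool was incubated with 200 nmole of a random double-stranded 16-mer DNA library in Tris/NaCl/DTT/glycerol buffer at room temperature for 30 min, then crosslinked with 0.1% formaldehyde after washing, ligated by proximity, amplified and sequenced. For binding signal, each hexamer's read frequency for a factor is divided by its frequency for the tag-only sample.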
# [2] = target: T2, ELK1 (Homo sapiens, UniProt P19419 1-428)
# T2 sequence: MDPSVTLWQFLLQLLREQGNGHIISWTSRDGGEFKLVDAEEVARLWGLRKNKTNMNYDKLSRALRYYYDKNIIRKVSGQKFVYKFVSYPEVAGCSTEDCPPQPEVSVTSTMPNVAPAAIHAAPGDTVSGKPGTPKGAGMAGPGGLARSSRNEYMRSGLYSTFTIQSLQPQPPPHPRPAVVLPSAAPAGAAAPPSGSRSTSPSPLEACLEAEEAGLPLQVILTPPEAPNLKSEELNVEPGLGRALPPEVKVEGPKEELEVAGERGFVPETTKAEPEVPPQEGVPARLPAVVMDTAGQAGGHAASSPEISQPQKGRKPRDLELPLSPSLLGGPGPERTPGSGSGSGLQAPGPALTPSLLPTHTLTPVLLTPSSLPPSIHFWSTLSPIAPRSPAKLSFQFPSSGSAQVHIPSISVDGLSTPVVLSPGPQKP
# How it was run: as §1
# [3] = target: T3, GABPA (Homo sapiens, UniProt Q06546 1-454)
# T3 sequence: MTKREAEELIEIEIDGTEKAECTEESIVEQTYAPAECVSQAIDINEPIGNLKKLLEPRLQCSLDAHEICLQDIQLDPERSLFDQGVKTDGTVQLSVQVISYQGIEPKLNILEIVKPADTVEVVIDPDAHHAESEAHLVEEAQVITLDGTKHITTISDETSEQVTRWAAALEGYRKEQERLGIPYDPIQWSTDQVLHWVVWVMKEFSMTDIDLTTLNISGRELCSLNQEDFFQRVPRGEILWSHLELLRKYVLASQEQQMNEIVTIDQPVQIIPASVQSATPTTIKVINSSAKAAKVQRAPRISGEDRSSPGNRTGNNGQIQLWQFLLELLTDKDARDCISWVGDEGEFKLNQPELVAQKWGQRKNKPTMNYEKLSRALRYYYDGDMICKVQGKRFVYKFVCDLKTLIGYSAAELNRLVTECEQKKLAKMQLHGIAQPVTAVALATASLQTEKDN
# How it was run: as §1
# [4] = target: T4, ERG (Homo sapiens, UniProt P11308 1-479)
# T4 sequence: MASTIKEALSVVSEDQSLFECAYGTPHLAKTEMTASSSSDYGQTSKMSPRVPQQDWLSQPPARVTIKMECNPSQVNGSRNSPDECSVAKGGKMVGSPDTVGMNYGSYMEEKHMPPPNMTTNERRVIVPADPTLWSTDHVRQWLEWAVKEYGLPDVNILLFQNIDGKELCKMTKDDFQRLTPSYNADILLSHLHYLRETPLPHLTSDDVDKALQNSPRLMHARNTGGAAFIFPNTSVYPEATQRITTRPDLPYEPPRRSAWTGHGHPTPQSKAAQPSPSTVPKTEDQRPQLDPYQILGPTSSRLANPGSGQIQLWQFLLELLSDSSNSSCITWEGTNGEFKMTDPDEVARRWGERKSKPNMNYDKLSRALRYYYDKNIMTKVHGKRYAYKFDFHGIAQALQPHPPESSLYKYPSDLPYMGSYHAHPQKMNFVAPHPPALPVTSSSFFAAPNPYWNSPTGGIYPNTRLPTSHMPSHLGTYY
# How it was run: as §1
# [5] = target: ELF1 (Homo sapiens, UniProt P32519 1-619)
# Sequence of ELF1 (P32519 whole entry): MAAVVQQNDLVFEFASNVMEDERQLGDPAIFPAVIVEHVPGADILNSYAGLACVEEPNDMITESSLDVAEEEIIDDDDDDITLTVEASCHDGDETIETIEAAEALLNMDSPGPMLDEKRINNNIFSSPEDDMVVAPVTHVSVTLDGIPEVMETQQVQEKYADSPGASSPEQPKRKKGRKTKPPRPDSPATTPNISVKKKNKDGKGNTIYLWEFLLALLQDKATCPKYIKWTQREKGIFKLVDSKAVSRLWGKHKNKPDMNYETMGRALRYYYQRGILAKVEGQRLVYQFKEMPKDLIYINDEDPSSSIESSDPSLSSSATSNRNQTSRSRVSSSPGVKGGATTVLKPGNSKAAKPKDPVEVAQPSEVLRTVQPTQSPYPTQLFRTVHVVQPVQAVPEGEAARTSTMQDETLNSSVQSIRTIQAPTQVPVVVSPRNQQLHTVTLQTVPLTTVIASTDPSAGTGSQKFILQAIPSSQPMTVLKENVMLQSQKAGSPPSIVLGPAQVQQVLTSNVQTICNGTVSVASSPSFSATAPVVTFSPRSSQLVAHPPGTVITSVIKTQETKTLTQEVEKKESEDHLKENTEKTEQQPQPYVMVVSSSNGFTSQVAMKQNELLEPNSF
# How it was run: as §1
# [6] = target: T5, EHF (Homo sapiens, UniProt Q9NZC4 1-300)
# T5 sequence: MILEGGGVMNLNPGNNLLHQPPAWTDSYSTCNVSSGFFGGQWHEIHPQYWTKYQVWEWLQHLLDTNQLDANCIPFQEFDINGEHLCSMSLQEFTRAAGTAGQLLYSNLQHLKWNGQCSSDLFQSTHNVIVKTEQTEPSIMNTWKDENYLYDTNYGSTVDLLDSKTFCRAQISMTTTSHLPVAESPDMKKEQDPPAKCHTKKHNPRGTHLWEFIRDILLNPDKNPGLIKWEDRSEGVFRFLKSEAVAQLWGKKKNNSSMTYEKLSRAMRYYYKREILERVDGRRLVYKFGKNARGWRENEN
# How it was run: as §1
# [7] = target: SPI1 (Homo sapiens, UniProt P17947 1-270)
# How it was run: as §1
# [8] = target: SPIB (Homo sapiens, UniProt Q01892 1-262)
# Sequence of SPIB (Q01892 whole entry): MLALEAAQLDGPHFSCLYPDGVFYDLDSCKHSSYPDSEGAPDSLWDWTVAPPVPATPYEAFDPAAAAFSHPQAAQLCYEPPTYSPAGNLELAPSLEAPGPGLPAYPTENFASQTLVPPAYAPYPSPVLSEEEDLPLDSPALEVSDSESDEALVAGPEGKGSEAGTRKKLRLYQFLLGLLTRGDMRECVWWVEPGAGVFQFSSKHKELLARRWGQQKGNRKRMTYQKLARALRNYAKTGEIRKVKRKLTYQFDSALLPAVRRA
# How it was run: as §1
# [9] = target: T6, ELK3 (Homo sapiens, UniProt P41970 1-407)
# T6 sequence: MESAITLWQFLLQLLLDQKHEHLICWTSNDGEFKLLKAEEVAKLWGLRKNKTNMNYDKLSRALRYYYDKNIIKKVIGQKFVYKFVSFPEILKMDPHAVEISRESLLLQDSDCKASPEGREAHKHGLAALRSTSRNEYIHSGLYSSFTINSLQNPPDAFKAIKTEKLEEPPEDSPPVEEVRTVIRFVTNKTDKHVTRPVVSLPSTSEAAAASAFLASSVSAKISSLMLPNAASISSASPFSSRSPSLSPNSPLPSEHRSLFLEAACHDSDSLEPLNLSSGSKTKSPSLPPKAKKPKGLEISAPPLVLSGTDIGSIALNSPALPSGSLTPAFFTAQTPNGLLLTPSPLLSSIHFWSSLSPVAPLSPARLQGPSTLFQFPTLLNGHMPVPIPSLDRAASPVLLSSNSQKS
# How it was run: as §1
sequence,measurement,setting,value
AACTAT,binding signal,[1],"1.37 fold enrichment (6-mer frequency, TF over GST control)"
same,binding signal,[2],"1.36 fold enrichment (6-mer frequency, TF over GST control)"
same,binding signal,[3],"1.38 fold enrichment (6-mer frequency, TF over GST control)"
same,binding signal,[4],"1.36 fold enrichment (6-mer frequency, TF over GST control)"
same,binding signal,[5],"1.29 fold enrichment (6-mer frequency, TF over GST control)"
same,binding signal,[6],"1.36 fold enrichment (6-mer frequency, TF over GST control)"
same,binding signal,[7],"1.33 fold enrichment (6-mer frequency, TF over GST control)"
same,binding signal,[8],"1.29 fold enrichment (6-mer frequency, TF over GST control)"
same,binding signal,[9],"1.36 fold enrichment (6-mer frequency, TF over GST control)"

# — PMC7862700, “An all-to-all approach to the identification of sequence-specific readers for epigenetic DNA modifications on cytosine”
